Experimental data published in the supplement of paper PMC3334620.
In all, about 33,000 sequences were measured (“E-score (-0.5 to 0.5)”: median about -0.043, highest 2% from about 0.37 on). Only a selection was taken, and the highest values are over-represented in it overall.

biological target: T1, Upc2 (UniProt Q12151); experiment: PBM E-score (8-mer binding enrichment) (E-score (-0.5 to 0.5)); higher = stronger / more preferred TF binding; conditions: protein concentration: 200 nM; construct: GST-full length
T1 sequence: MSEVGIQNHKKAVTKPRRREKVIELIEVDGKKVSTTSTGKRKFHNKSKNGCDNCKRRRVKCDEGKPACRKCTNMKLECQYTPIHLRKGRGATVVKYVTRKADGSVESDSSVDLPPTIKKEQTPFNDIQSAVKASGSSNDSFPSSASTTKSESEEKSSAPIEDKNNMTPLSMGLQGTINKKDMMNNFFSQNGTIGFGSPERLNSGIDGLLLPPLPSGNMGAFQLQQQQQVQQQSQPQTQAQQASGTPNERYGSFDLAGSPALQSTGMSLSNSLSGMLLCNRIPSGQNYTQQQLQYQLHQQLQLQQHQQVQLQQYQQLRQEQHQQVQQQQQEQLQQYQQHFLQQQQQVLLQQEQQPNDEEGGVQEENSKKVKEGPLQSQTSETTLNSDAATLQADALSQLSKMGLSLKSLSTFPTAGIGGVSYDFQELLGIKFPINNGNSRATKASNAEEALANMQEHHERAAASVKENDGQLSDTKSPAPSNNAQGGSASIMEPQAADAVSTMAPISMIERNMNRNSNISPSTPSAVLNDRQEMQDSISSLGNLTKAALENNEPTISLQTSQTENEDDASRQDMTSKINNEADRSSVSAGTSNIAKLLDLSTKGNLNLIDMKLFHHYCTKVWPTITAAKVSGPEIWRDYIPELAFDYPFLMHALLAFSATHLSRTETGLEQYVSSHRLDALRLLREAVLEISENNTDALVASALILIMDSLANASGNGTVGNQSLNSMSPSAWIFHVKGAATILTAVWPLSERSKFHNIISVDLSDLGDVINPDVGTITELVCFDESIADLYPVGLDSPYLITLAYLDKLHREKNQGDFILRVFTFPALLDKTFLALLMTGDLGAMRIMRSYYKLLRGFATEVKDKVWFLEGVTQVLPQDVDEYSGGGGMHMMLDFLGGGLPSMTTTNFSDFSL
Description: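 Universal 'all 10-mer' protein binding microarrays (Agilent AMADID 015681) probed with GST-tagged S. cerevisiae TFs (full-length or DBD) made by in vitro transcription/translation (PURExpress), about 100-200 nM. Bound TF was detected with fluorescent anti-GST. Each ungapped 8-mer (which stands for itself and its reverse complement) is scored by the PBM enrichment score (E-score), a modified Wilcoxon-Mann-Whitney statistic from -0.5 to +0.5, computed with the Universal PBM Analysis Suite. Scale: above 0.35 generally sequence-specific binding.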

Row | Sequence | PBM E-score
1 | TCCGAACA | -0.0096
2 | CACCGTAA | 0.32
3 | ACGAGCGT | 0.386
4 | AAGATCGC | 0.148
5 | TCCGCGCA | -0.0128
6 | AAGGTACT | 0.00877
7 | GTATAAAA | 0.348
8 | CCTCGTCC | -0.3
9 | AAACGAGC | 0.489
10 | AACCTGCT | -0.0408
11 | ACAGTAGC | -0.0133
12 | GGACGACC | -0.212
13 | AACGAGGG | 0.43
14 | AGCAAGCT | -0.253
15 | GAGTGTGA | 0.156
16 | CACGACAA | 0.0377
17 | GGTACCGA | 0.0871
18 | GGCGTATA | 0.434
19 | ATCGTTTG | 0.452
20 | GCCGTTTA | 0.465
21 | AGTTATAC | 0.333
22 | AGGTTCAA | -0.0255
23 | ATATACAA | -0.0498
24 | GACTCTCA | -0.187
25 | AGAGTAAT | -6e-05

Row | Sequence | PBM E-score
26 | AACGTACG | 0.386
27 | CCTCTATC | -0.122
28 | GCGTACCC | 0.244
29 | CCTCGTCA | 0.108
30 | CGAAACGC | 0.15
31 | AACGAGTG | 0.414
32 | CGCTACGA | 0.421
33 | AGCAATCC | -0.121
34 | CAATCGTG | -0.153
35 | CGTTTGCC | 0.323
36 | ATCTGTAA | -0.0759
37 | AAAGTGTT | 0.0836
38 | AGTAAAGA | -0.212
39 | ACCGCTAC | 0.14
40 | ACATACGC | 0.281
41 | CATGCTAA | -0.2
42 | CCGGTACC | -0.196
43 | TGCGACCA | 0.0986
44 | CTCACGAC | -0.146
45 | CCAATGGC | -0.226
46 | ATTACGAG | 0.378
47 | ACGGTGGG | 0.134
48 | GGGTGCAC | -0.128
49 | CAGTGCAC | -0.136
50 | AATACTAG | 0.00488

Row | Sequence | PBM E-score
51 | CATCGTGA | 0.0225
52 | GGACGAGA | -0.00291
53 | AGCAGAGG | -0.293
54 | AGTTCCGC | 0.0626
55 | AATCAAAA | -0.0286
56 | GCGGTACA | -0.0545
57 | AGCCCTTC | -0.211
58 | AATCTGAC | -0.119
59 | CAACGCTG | -0.0985
60 | CTTTAAAG | -0.114
61 | CAGATTGG | -0.303
62 | AGTACACA | 0.143
63 | TAAAATCA | 0.0046
64 | AAGTTATT | 0.045
65 | CGTCGTTA | 0.376
66 | TATCAGGA | 0.0996
67 | CGTACGCC | 0.312
68 | TAATACGA | 0.429
69 | ACCGTATC | 0.345
70 | ACGAACCC | 0.301
71 | AGCGAACA | 0.19
72 | CCGTTTAC | 0.451
73 | CATGGATA | -0.0903
74 | GTGCTATA | 0.128
75 | GTGTCCTA | -0.0178

Row | Sequence | PBM E-score
76 | GCGCACTA | -0.00558
77 | CACGAGAC | 0.0139
78 | CTATCGTC | -0.0375
79 | CTAAATTC | 0.0497
80 | ATCCCCTC | -0.0985
81 | CCCCTATA | 0.0494
82 | ATATATAC | 0.265
83 | CCTTATAA | 0.0883
84 | ACAGGTAA | -0.0299
85 | CTAGTGTC | 0.0134
86 | CCGTACGA | 0.443
87 | TCTGATCA | -0.317
88 | ATCGACTG | 0.0556
89 | CCACCGAA | -0.00574
90 | AACGTAAC | 0.245
91 | CACGACCG | 0.00924
92 | AGACGACT | 0.0557
93 | CAGCACAA | 0.0156
94 | CGTTTATA | 0.45
95 | GGTTTGGA | -0.0119
96 | TCCGACCA | 0.0761
97 | CACTTCAA | -0.0335
98 | AAGCTTGG | 0.127
99 | ACGTCGTG | 0.0636
100 | TCGTAAGA | 0.399

Row | Sequence | PBM E-score
101 | GGCAACAA | 0.0296
102 | GTTAGCGA | 0.194
103 | CTGAACTA | -0.104
104 | CTCGTAAG | 0.43
105 | AAGCGATA | 0.205
106 | ACACACTC | -0.042
107 | CCTGTAAA | -0.0269
108 | AGTCTTTA | -0.0445
109 | CCGTAAAC | 0.396
110 | ATATACGG | 0.456
111 | CGTTTGAG | 0.396
112 | ACATTCGG | 0.0333
113 | AAGATCGT | 0.371
114 | CGTCGTAG | 0.37
115 | TACGACAA | 0.46
116 | ACGTTTAA | 0.407
117 | CACTAGCC | -0.0426
118 | CCAGTACC | 0.0225
119 | ACTTACTG | -0.00843
120 | GCCAACGC | -0.0104
121 | CACGTAAC | 0.039
122 | ACTTATTC | -0.0293
123 | GGATCGCC | -0.0204
124 | ACGAGAGA | 0.343
125 | CGTCGTGC | 0.0916

Row | Sequence | PBM E-score
126 | TGCAACAA | -0.117
127 | ACGTACAC | 0.297
128 | AACCAAGG | -0.0086
129 | AATACGAC | 0.435
130 | GTTCGTAA | 0.424
131 | AGTTCTCA | -0.107
132 | CATTAAGC | 0.0328
133 | CGTATGAA | 0.405
134 | ATATAATA | -0.0226
135 | CTACCATC | 0.00378
136 | CCTCGTAA | 0.444
137 | AAACGGGG | 0.398
138 | GTGTCGGA | 0.0733
139 | AGTACGCC | -0.0728
140 | CTGTACGC | 0.375
141 | TACGTAGA | 0.18
142 | CTACGGAA | 0.0194
143 | AGGTCGTG | 0.0575
144 | GTCGAGTA | 0.0357
145 | ACCGAGTA | 0.25
146 | ACCCGCTG | -0.245
147 | TCGAGCCA | -0.0555
148 | CCCATACG | 0.407
149 | AGCCACAC | -0.00233
150 | CCCCTCTC | -0.185

Row | Sequence | PBM E-score
151 | CCTACGAG | 0.341
152 | CCTTAACA | -0.0468
153 | CCTTAGGC | -0.0987
154 | CCGGTACG | 0.421
155 | ATCGTATG | 0.455
156 | CACGTAGA | 0.0732
157 | CCGTCGAA | 0.0446
158 | CGTTCCAG | 0.391
159 | ACCGTAGG | -0.135
160 | GAACCATA | -0.072
161 | GACGAGTC | 0.0657
162 | AAATGCAG | -0.0984
163 | ACTGTACT | 0.0214
164 | GATACGCC | 0.189
165 | GGTCGTGA | -0.0444
166 | ACGAGGTG | 0.367
167 | ACGAGGTC | 0.371
168 | GTCTCGGA | 0.162
169 | CAGACCAG | -0.0598
170 | AGATCGTC | -0.141
171 | CCGATACG | 0.392
172 | GCGAAAAA | 0.148
